# From PubChem BioAssay (NCATS)
# Records with an inconclusive call do not appear. A number with no mark means an inactive call. Calls follow the shape of the dose curve; as a rule, active = well fitted cell-killing curve with a large enough effect in the repeat runs; inconclusive = weak or mixed curves, or effect the other way; inactive = flat fitted curve, though single readings scatter.
# Experiment: qHTS assay for small molecule antagonists of the retinoid-related orphan receptor gamma (ROR-gamma) signaling pathway - cell viability counter screen (AID 720652);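 also: compound exposure lasted 16 hr before ATP read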
# Settings: RORgamma reporter cell line viability counter screen; series mostly up to 92.2 µM; activity change, negative = cytotoxicity: at the top concentration
# Excerpt: National Center for Advancing Translational Sciences [NCATS]
# NIH Chemical Genomics Center [NCGC]
# National Institutes of Environmental Health Sciences [NIEHS]
# National Toxicology Program [NTP]
# Nuclear steroid hormone receptors are involved in many biological processes including inflammatory responses, cell proliferation, and apoptosis. Environmental factors or compounds disrupting these nuclear receptor pathways and gene expression may promote susceptibility to immunotoxicants and autoimmune diseases. One important group of these expression factors are the retinoid-related orphan receptors. To assess compounds that may interfere with the retinoid-related orphan receptor gamma (ROR-gamma) transcription factor, a cell-based luciferase assay was used.
# The CHO cell-based assay utilizes a TET-inducible ROR expression factor and ROR response element-LUC reporter gene. Reporter activity was induced using doxycycline and measured after 16hr incubation. Luminescence was read using Viewlux (PerkinElmer), where a decrease in reporter activity would show a decrease in luminescence. The cytotoxicity of the compounds against ROR response-Luc reporter gene cell line was quantified by measuring the intracellular ATP content.
# 1,000 cells in 4 uL/well were dispensed into white wall/solid bottom 1536-well plates using a Multidrop Combi (Thermo Scientific) dispenser. Following incubation at 37 C and 5% CO2 for 5 hr, 23 nL compound or DMSO vehicle were transferred by a pin tool, then the plates were treated with 1 ul doxycycline to induce reporter gene activity. After 16 hr incubation at 37 C and 5% CO2, 5 uL/well of CellTiter-Glo reagent (Promega) was then added to each plate using a Flying Reagent Dispenser and incubated at room temperature for 30 min. The luminescence intensity was quantified on a ViewLux plate reader (PerkinElmer).
# % is scaled to controls: 0 for no effect and ±100 for the full control effect.
row,Compound,"activity change, negative = cytotoxicity"
1,Cc1cc(-c2ccc(N)c(C)c2)ccc1N,-13.4%
2,C=C(Cl)CCl,4.42%
3,Cc1ccc(N)cc1Cl,9.38%
4,O=C(O)C(Cl)Br (stereo not given),12.3%
5,O=C(Cl)OCc1ccccc1,-2.16%
6,O=Cc1ccc2c(c1)OCO2,-2.3%
7,Nc1ccc(-c2ccccc2)cc1,-3.81%
8,C1CC2OC2CC1C1CO1 (stereo not given),2.87%
9,O=[N+]([O-])CCO,3.81%
10,Clc1ccc(C(Cl)(Cl)Cl)c(Cl)c1,8.37%
11,COc1ccc(C=O)cc1,11.8%
12,CNC(=O)O/N=C/C(C)(C)S(C)=O (stereo not given),5.24%
13,Oc1cccc(Cl)c1Cl,-6.47%
14,CC(C)OS(C)(=O)=O,9.9%
15,ClC(Cl)(Cl)C(Cl)(Cl)Cl,0.894%
16,CC(C#N)CCC#N (stereo not given),8.01%
17,CCOP(=O)(OCC)OCC,-2.4%
18,Cc1ccc(N)cc1N,-8.79%
19,Cc1ccc2c(C)cccc2c1,2.46%
20,COC(=O)Nc1cccc(OC(=O)Nc2cccc(C)c2)c1,12.8%

row,Compound,"activity change, negative = cytotoxicity"
1,O=[N+]([O-])c1ccc(Cl)c(Cl)c1Cl,9.51%
2,Clc1ccc(Cl)c(Cl)c1,7.32%
3,O=[N+]([O-])c1ccc2c3c(cccc13)CC2,3.74%
4,CCCCC(CC)COC(=O)c1ccc(C(=O)OCC(CC)CCCC)c(C(=O)OCC(CC)CCCC)c1 (stereo not given),4.77%
5,[O-][Cl+]O,21.7%
6,c1ccc(Nc2ccc(Nc3ccccc3)cc2)cc1,-6.82%
7,Nc1c(Cl)cc([N+](=O)[O-])cc1Cl,-6.44%
8,C=CCBr,3.49%
9,Cc1coc2c1CCC(C)C2 (stereo not given),4.99%
10,O=C(O)C(Br)CBr (stereo not given),-12.8%
11,O=[N+]([O-])c1cc(Cl)c(Cl)cc1Cl,-5.65%
12,Nc1cc(Cl)cc(Cl)c1,-0.22%
13,CSSC,5.37%
14,Nc1ncc([N+](=O)[O-])s1,5.06%
15,CC(=O)[O-].CC(=O)[O-].CC(=O)[O-].[Cr+3],6.15%
16,OCC(Cl)CCl (stereo not given),0.873%
17,CC(=O)NNc1ccccc1,-0.859%
18,BrCCc1ccccc1,-0.695%
19,O=[N+]([O-])c1ccc(Cl)cc1,2.19%
20,ClCCBr,-6.52%
